This is a sample that favours compounds with a hit; in the whole collection about 1.1% have one here.
Rv3671c protease: Rv3671c (M. tuberculosis) protease inhibition; inhibition, % at 5.96 µM; 320,000 compounds, 0.048% hits; P9WHR9; in the data active = inhibition above about 38%;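 note: extracellular domain of Rv3671c used as enzyme; 0% = enzyme with DMSO and 100% = no enzyme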
Mtb bLac sens: beta-lactam sensitization of Mtb H37Rv; inhibition, % at 25 µM; M. tuberculosis H37Rv growth with meropenem, percent inhibition; 330,000 compounds, 0.27% hits; call rule not given here;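 note: growth measured after seven days incubation then overnight dye step; 0% = bacteria only wells and 100% = bacteria with antibiotic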
Mtb UGM inh: Mtb UDP-galactopyranose mutase inhibition. P9WIQ1. purified UGM, fluorescence polarization probe displacement. inhibition, % at 10 µM. 320,000 compounds, 0.06% hits. AID 504406; in the data active = inhibition above about 10%, passing the limit was not always enough
Target sequence (P9WIQ1 whole entry, looked up): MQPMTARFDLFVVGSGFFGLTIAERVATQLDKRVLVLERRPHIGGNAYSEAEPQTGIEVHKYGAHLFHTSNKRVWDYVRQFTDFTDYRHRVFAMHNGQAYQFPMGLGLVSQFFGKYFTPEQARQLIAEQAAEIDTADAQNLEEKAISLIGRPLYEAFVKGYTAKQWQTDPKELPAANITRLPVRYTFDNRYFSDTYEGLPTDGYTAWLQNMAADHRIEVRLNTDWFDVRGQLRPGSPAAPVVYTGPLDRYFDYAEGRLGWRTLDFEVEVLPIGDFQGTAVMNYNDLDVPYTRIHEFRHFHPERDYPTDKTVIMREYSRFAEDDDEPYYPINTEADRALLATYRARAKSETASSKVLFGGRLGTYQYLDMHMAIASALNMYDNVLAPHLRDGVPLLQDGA
RecA intein inh: blocks M. tuberculosis RecA intein splicing; P9WHJ3; cell-free RecA intein splicing, fluorescence; inhibition, % (no concentration beside the values); 290,000 compounds, 0.75% hits; AID 2221; in the data active = inhibition above about 30%;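 note: 0% = vehicle wells and 100% = reference inhibitor control wells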
SSB-PriA inh: blocks PriA binding to SSB C-terminal tail | AlphaScreen SSBct-PriA binding, biotinylated peptide | inhibition, % at 33 µM | 430,000 compounds, 0.6% hits; in the data active = inhibition mostly above about 37%, no sharp cut-off; inactive = mostly below about 20%;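 note: plate controls were negative control peptide for no effect and reference peptide for full effect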
* = called active by the depositor; i = inactive; x = no result given; ! = a repeat was not active.

SMILES | Rv3671c protease | Mtb bLac sens | Mtb UGM inh | RecA intein inh | SSB-PriA inh
Cc1[nH]n(-c2ncc(-c3ccccc3)s2)c(=O)c1C(c1ccc(Br)cc1)C(C#N)C#N (stereo unspecified) | 9 | 8 | 1 | 7 | 19
CC(=NNC(=S)N1CC2CCC(CC2)C1)c1cccc(C)n1 | x | x | x | x | -10
NNc1nc(-c2ccccc2)cc(-c2ccccc2)n1 | -18 | 1 | 0 | 4 | 1
CC1Cc2cc(C(O)=C3C(=O)C(=O)N(CCCn4ccnc4)C3c3ccncc3)ccc2O1 (stereo unspecified) | x | x | x | x | 8
C/C(=N\NC(=O)c1cc(-c2cccc([N+](=O)[O-])c2)n[nH]1)c1cccc(O)c1 | x | x | x | x | i
c1ccc(-c2nc(NCC3CCCO3)c3ccccc3n2)nc1 (stereo unspecified) | 7 | 83 | 1 | 0 | 89*
CCN1CCN(Cc2ccc(NC(=O)c3ccc(C)c(NC(=O)c4cncc(-c5cccs5)c4)c3)cc2C(F)(F)F)CC1 | x | x | x | x | 47*
Cc1cc(C(=O)COc2cccc3cccnc23)c(C)n1C | -3 | 15 | 16* | -4 | 17
COCCN1CCCc2ccc(NS(=O)(=O)c3ccccc3Cl)cc21 | x | x | x | x | 21
COc1cc(OC)cc(C(=O)N2CCN(c3nccn3-c3cccc(Cl)c3)CC2)c1 | x | x | x | x | 40*
COc1ccccc1C1C([N+](=O)[O-])=CC([N+](=O)[O-])=CN1C (stereo unspecified) | -1 | 2 | 2 | 2 | 7
COc1ccc(/C=C2\CCCc3c2nc2ccccc2c3C(=O)O)cc1OC | 2 | -8 | 48* | -39 | x
COc1ccc(-c2nc3ccccc3n2CCOc2ccccc2)cc1OC | x | x | x | x | 1
Cc1c(C)c2cccnc2c2ncccc12 | -13 | 74 | -1 | x | 99*
Cc1ccc(C2(C)NC(=O)N(CC(=O)Nc3nc(-c4ccccn4)cs3)C2=O)cc1 (stereo unspecified) | -8 | 90 | -1 | -2 | 85*
Cc1nn(-c2ccccc2)c(C)c1C1C(C#N)=C(N)Oc2n[nH]c(C)c21 (stereo unspecified) | 11 | 1 | -1 | 63* | -8
O=C(CSCC(=O)Nc1ccccc1)N/N=C/c1c(O)ccc2ccccc12 | 10 | x | 1 | 16 | x
Cc1ccc(OCC(=O)Nc2nc(-c3ccccn3)cs2)c(C)c1 | -31 | 91 | 1 | 4 | 4
CCCCc1oc2ccccc2c1C(=O)c1cc(I)c(OCCN(CC)CC)c(I)c1 | 6 | x | -2 | 38* | 33
O=C(NCc1ccc(C(F)(F)F)cc1)C12CN(Cc3ccccc3)CC1C(c1cccc([N+](=O)[O-])c1)=NO2 (stereo unspecified) | -9 | 3 | -1 | 14 | 5
C(=N\Nc1nc(-c2ccccn2)nc2ccccc12)/c1ccccc1 | 10 | 99 | -2 | -3 | x
N#Cc1ccccc1NC(=O)CSc1nccn2nc(-c3ccc(Cl)cc3)cc12 | x | x | x | x | -11
Cc1cccc2nc(NC(=O)c3ccc(Oc4ccccc4)cc3)sc12 | x | x | x | x | -17
COc1ccccc1Nc1ccc(S(=O)(=O)N2CCCCC2)cc1[N+](=O)[O-] | 12 | 3 | 1 | 1 | 63*
N#CC1=C(N)C(C#N)(C#N)[C@H](c2c(F)cccc2F)[C@H]2CC3(CC=C12)OCCO3 | 3 | 2 | 0 | 35* | 0
SMILES | Rv3671c protease | Mtb bLac sens | Mtb UGM inh | RecA intein inh | SSB-PriA inh
O=C(NCCn1ccnc1-c1ncccn1)c1ccc(S(=O)(=O)N2CCOCC2)cc1 | x | x | x | x | 92*
O=[N+]([O-])c1ccc(C2CCCC/C2=N/OCc2ccccc2F)c([N+](=O)[O-])c1 (stereo unspecified) | 2 | 8 | -1 | 2 | x
Cc1ccc(C)c(Nc2c([N+](=O)[O-])ccc3nonc23)c1 | 6 | 6 | 0 | -2 | 50*
Cc1noc(C)c1CCC(=O)NCC(O)c1ccc(C(F)(F)F)cc1 (stereo unspecified) | x | x | x | x | -9
O=C1CCc2cc(S(=O)(=O)NCC3CCN(S(=O)(=O)C4CC4)CC3)cc3c2N1CC3 | x | x | x | x | 39*
O=C(/C=C/c1ccc2c(c1)OCO2)c1c(O)n(CCc2ccccc2)c(=O)[nH]c1=O | -3 | 99 | 26* | 7 | -3
CCOC(=O)CSCC(=O)N1N=C(c2cccs2)CC1c1ccc(F)cc1 (stereo unspecified) | 7 | 73 | 1 | 32* | -21
CC(C)Nc1nc(NC(C)C)nc(N(C)N)n1 | -12 | 63 | -3 | -5 | 65*
O=[N+]([O-])c1cc(CN2CCN(c3ccccc3)CC2)c(O)c2ncccc12 | 4 | -3 | 1 | 0 | 75
CN(CC(=O)Nc1ccc(C#N)cc1)CC(=O)Nc1ccc(N2CCOCC2)cc1 | 3 | 7 | 1 | -2 | -7
Cc1ccc(O)c(Nc2c3ccccc3nc3ccccc23)c1 | -6 | 2 | 0 | -30 | 61*
Cc1sc(NC(=O)/C=C/C(=O)O)c(C(N)=O)c1-c1ccc(C(C)(C)C)cc1 | 3 | 4 | 1 | 61* | -5
COc1ccc(OC)c(N(C(=O)c2snc(C(N)=O)c2N)C(C(=O)NCc2ccccc2)c2ccc(O)cc2)c1 (stereo unspecified) | -18 | 1 | 2 | -3 | 4
CCCCC(=O)NN=Cc1c(O)n(Cc2ccco2)c(=O)[nH]c1=O | x | x | x | x | 34
CCN(Cc1ccccc1)c1ccc(C=NN2CCOCC2)cc1 | x | x | x | x | 47*
Cn1nc(C(=O)Nc2cnn(CC3CCOCC3)c2)ccc1=O | x | x | x | x | -3
N#CCN1CC(c2nc(-c3ncccn3)no2)C1 | x | x | x | x | -11
Nc1c(C(=O)O)ccc2c1C(=O)c1ccccc1C2=O | -8 | -1 | 0 | 11 | 22
COc1ccc(OC)c(/C=C2\Oc3cc(OCC(=O)N4CCC[C@H]4C(=O)O)ccc3C2=O)c1 | 2 | -4 | 12* | -3 | 6
CCN(c1ccccc1)S(=O)(=O)c1ccc(C(=O)N(CCCN(C)C)c2nc3c(C)cccc3s2)cc1 | 0 | 12 | 3 | 6 | 36*!
O=C1C(Nc2ccc(O)cc2)=CC(=NS(=O)(=O)c2cccs2)c2ccccc21 | x | x | x | x | 76*
O=C1C[C@H](NS(=O)(=O)c2cccs2)CN1C1CC1 | x | x | x | x | -8
C=C(C)CNC(=S)N=Nc1c(O)[nH]c2ccc([N+](=O)[O-])cc12 | 14 | -5 | 1 | 33* | -13
Cc1cc(OC2CCN(C(=O)C3(c4ccccc4)CCOCC3)CC2)cc(=O)o1 | x | x | x | x | 23*
O=C(CN1C(=O)C2CCCCC2C1=O)Nc1nc(-c2ccccn2)cs1 (stereo unspecified) | -20 | 80 | -2 | 0 | 81*
SMILES | Rv3671c protease | Mtb bLac sens | Mtb UGM inh | RecA intein inh | SSB-PriA inh
COc1ccc(-c2cnc(S(=O)CC(=O)NCCc3ccccc3)n2C)cc1 (stereo unspecified) | x | x | x | x | -3
CC(C)(NC(=O)c1cccs1)C(=O)N1CCN(CCO)CC1 | x | x | x | x | 9
COc1ccccc1NS(=O)(=O)c1ccc(NN=C2CCCCC2)c([N+](=O)[O-])c1 | -3 | 0 | 2 | 1 | 62*
CCCS(=O)(=O)c1nc2ccccc2n1Cc1cccc([N+](=O)[O-])c1 | x | x | x | x | 22
CCOC(=O)c1ccccc1NC(=O)CSc1nnc2[nH]c(=O)c(C)c(C)n12 | x | x | x | x | -6
O=C1COc2ccc(C(=O)CCl)cc2N1 | 2 | x | -1 | 32* | -2
N#Cc1nc(COc2ccccc2F)oc1N1CCCCCC1 | -3 | 3 | -1 | x | 4
Nc1nc(-c2ccccc2)c(-c2ccccc2)s1 | 13 | -6 | 3 | 9 | 14
COc1ccc(-n2ccnc2SCC(=O)Nc2ccc(Cl)cc2)cc1 | x | x | x | x | 49*

High-throughput results (PubChem)
